Assay outcomes as filed in PubChem.
MITF inh – blocks human microphthalmia-associated transcription factor; O75030; AlphaScreen MITF homodimerization, bead proximity signal; inhibition, % at 2.6 µM; 650,000 compounds, 0.91% hits; in the data active means inhibition above about 50%;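 further: 0% = vehicle wells with protein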
TEAD-YAP inh – TEAD-YAP interaction inhibition; HEK-TIYL cells, TEAD-Gal4/YAP UAS-luciferase luminescence; inhibition, % at 9.12 µM; 640,000 compounds, 1.4% hits; in the data active means inhibition above about 32%;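 further: 0% = median of test compound wells and 100% = reference inhibitor wells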
FBW7 act – activators of human E3 ligase FBW7. normalized activity (activation), % at 26.1 µM. Q969H0. AlphaScreen FBW7–phospho-cyclin E peptide binding, activator screen. 650,000 compounds, 0.13% hits; in the data active means normalized activity above about 1.9%;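 further: purified mutant Fbw7 with reduced substrate affinity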
GPR151 ag – activates the human receptor GPR151; Q8TDV0; PathHunter beta-arrestin GPR151 cells, luminescence; activation, % at 11.2 µM; 650,000 compounds, 1% hits; in the data active means activation above about 4.9%;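 further: 0% = median of compound wells and 100% = cells with positive control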
Target sequence (Q8TDV0 whole entry, looked up): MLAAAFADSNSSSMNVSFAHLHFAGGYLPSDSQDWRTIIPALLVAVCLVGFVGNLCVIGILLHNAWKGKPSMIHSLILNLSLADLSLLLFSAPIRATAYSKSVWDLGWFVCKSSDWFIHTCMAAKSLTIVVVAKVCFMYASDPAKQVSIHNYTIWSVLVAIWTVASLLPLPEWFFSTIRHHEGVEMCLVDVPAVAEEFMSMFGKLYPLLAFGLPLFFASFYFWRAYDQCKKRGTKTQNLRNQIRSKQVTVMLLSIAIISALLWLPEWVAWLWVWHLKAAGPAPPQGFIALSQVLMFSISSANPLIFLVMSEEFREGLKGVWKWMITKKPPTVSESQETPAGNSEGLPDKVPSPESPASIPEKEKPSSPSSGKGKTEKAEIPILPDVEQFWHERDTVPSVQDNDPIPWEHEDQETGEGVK
An asterisk follows results filed as active. Most compounds without a hit are left out; they make up all but 3.5% or so of the library.

SMILES	MITF inh	TEAD-YAP inh	FBW7 act	GPR151 ag
N/C(=N\OC(=O)c1cccc(Cl)c1)c1ccccn1	12	49*	0	-6
COc1cccc(C(=O)Nc2nnc(SC)s2)c1	-3	43*	0	-10
COc1ccc(/C(N)=N/OC(=O)c2ccc(C(C)(C)C)cc2)cc1	11	8	0	-1
Cc1c(-c2ccc(-c3ccccc3)cc2)[n+](CC(=O)c2ccccc2)c2ccccn12	7	56*	0	1
Cc1ccccc1-c1nc(-c2ccc(Br)cc2)no1	0	-8	0	1
O=C(CSc1nnc2ccc(-c3ccc(F)cc3)nn12)NCCc1ccccc1	-1	-3	0	-1
CC(C)(C)n1nc2c(c1NC(=O)c1cc([N+](=O)[O-])ccc1Cl)CSC2	-7	89*	0	2
CCCCNc1ncnc2c1c(-c1ccccc1)cn2-c1cccc(C(F)(F)F)c1	9	11	0	1
Cc1ccc(-c2csc(/C(C#N)=C(\O)CSc3ncn[nH]3)n2)cc1	-2	-17	0	-1
O=c1c(-c2cc3ccccc3o2)coc2cc(O)ccc12	1	36*	0	-8
O=c1c2cc(O)c(O)cc2oc2cc(O)c(C3OC(CO)C(O)C(O)C3O)c(O)c12 (stereo not given)	59*	-12	0	1
Cc1cccc(Nc2ccc(NCCNC(=O)c3ccc(Cl)cc3Cl)nn2)n1	13	2	0	3
COCCN(Cc1cc2cc(C)ccc2n2nnnc12)C(=S)Nc1ccc(F)cc1	1	-6	0	0
COc1cc([N+](=O)[O-])ccc1N/C=C/C(=O)c1ccc(C)o1	1	35*	0	2
Cc1cc(/C=C(\C#N)C(=O)N2CCOCC2)c(C)n1-c1ccccc1	2	71*	0	-3
CC(=O)NNc1ccc2nnc(-c3ccccc3)n2n1	7	-3	0	1
COc1ccc(CNC(=O)c2cc(-c3ccc(O)cc3)on2)cc1	3	38*	0	0
COc1ccc(-c2cn3cc(-c4ccc(F)cc4)nc3n2C)cc1	2	92*	0	0
Oc1ccc(/C=N/NC(=S)Nc2cccnc2)c(O)c1	119*	4	-1	0
Cc1ccccc1-n1c(SCC(=O)Nc2nccs2)nnc1-c1ccccn1	2	37*	0	0
COCCNC(=O)c1ccc2c(c1)nc(C)n2-c1ccc(C(C)C)cc1	11	7	0	0
Cc1cnc(Nc2ccc(-n3ccnc3)cc2)nc1Nc1ccc(N2CCOCC2)cc1	5	51*	0	-1
CCN1C(=O)CC(C(=O)Nc2ccc(Br)cc2)SC1=Nc1ccc(OC)cc1 (stereo not given)	-12	34*	0	1
O=[N+]([O-])c1ccccc1S(=O)(=O)N1CCN(C2CCCC2)CC1	11	3	0	1
CCCN(CCC)/C(=N/S(=O)(=O)c1ccccc1)C(F)(F)F	-9	-6	0	-2
SMILES	MITF inh	TEAD-YAP inh	FBW7 act	GPR151 ag
CNC(=O)c1ccccc1Nc1cc(Nc2ccc(N3CCOCC3)cc2)ncc1C(F)(F)F	0	75*	0	0
CC(C)c1ccc(C(O)Cc2nc3ccccc3n2C)cc1 (stereo not given)	-1	-9	-1	1
COc1ccc(N=CC2=C(O)c3ccccc3C2=O)cc1	15	43*	0	-4
Cc1cc(C)c2c(c1)-c1c(ssc1=S)C(C)(C)N2C(=O)CN1C(=O)c2ccccc2C1=O	21	2	-1	4
CC[C@@]1([C@@H]2O[C@@H]([C@H]3O[C@@](O)(CO)[C@H](C)C[C@@H]3C)C[C@@H]2C)CC[C@H]([C@]2(C)CC[C@]3(C[C@H](O)[C@@H](C)[C@@H]([C@@H](C)[C@@H](OC)[C@H](C)C(=O)O)O3)O2)O1	16	79*	0	0
CC(C(=O)OCc1ccc(F)cc1)N1C(=O)C(=O)c2cc(Br)ccc21 (stereo not given)	53*	0	0	1
c1ccc(CN2CCC(Nc3cc(Nc4ccc(N5CCOCC5)cc4)ncn3)CC2)cc1	-3	-2	0	1
COc1cccc(C2N(c3ccc(C)cc3)N=C(C(C)=O)N2c2cccc(C)c2)c1OCc1ccccc1 (stereo not given)	3	68*	0	2
Cc1cc(NC(=O)CSc2nc3ccccc3c(=O)n2CCCN2CCCCC2)n[nH]1	7	84*	0	0
CCCCNC(=O)CCc1c(C)nc2c3c(C)cc(C)nc3nn2c1C	9	7	0	-1
COc1cc(-n2nnnc2SCCn2c([N+](=O)[O-])cnc2C)c(OC)cc1Cl	5	-7	0	1
O=C(Cn1c(=O)n(Cc2cccs2)c2ncccc21)Nc1ccccc1-n1ccnc1	3	12	2	-1
Cc1ccc2[nH]c(=O)c(CN(Cc3nnnn3CC3CCCO3)C3CCCC3)cc2c1 (stereo not given)	1	-1	0	0
Cn1cc(S(=O)(=O)Nc2ccc(F)cc2F)c(=O)n(C)c1=O	-5	2	0	-1
COc1cccc(-n2nc(C(=O)NCCN(C)C)c3ccccc3c2=O)c1	12	9	0	-1
O=C(Nc1ccc2c(c1)OCO2)C1CC12CCN(C(=O)c1ccc(-n3ccnc3)cc1)CC2 (stereo not given)	-9	4	0	2
